This is an account of results in ChEMBL document CHEMBL4888484, “Replenishing the malaria drug discovery pipeline: Screening and hit evaluation of the MMV Hit Generation Library 1 (HGL1) against asexual blood stage Plasmodium falciparum ,using a nano luciferase reporter read-out” (2022).

In all, about 150,000 compounds went through this assay and about 540 (0.36%) showed an effect of 50% or more. The list comes from a sample in which strong results are over-represented; it also holds similar structures and randomly drawn compounds.

The experiment relates to Plasmodium falciparum. Nature of the experiment: Primary screen in NF54 nanoGlo assay, in single point, at 2uM, 72h; a lower Z score goes with more inhibition. The class given is functional, Erythrocyte. The conditions noted are these: timepoint 72 hour.
For `CCN1CCN([C@H]2CCN(c3ccnc4c(F)cc(Cl)cc34)C2)CC1`, the % Inhibition – broadly, the relative decrease from the control value, in per cent – was 11% and the Z score is recorded as -1.82.

In the case of `COc1ccnc(CN2CCC[C@H](C(=O)c3cc(C)c(OC)c(C)c3)C2)c1OC`, the “% Inhibition” value is 8% and the Z score amounted to -1.25.

As for `CCCCNC(=O)c1ccc(CN2C(=O)CCn3nccc32)cc1`, the “% Inhibition” value was 18% and the Z score came out at -2.08.

For the compound `CC(C)(C[C@H]1CCCN(C(=O)C2(C)CCCC2)C1)C(N)=O`, the “% Inhibition” value is reported as -4% and the Z score is given as 0.57.

`O=C(NCCN1C(=O)COC1=O)c1cccs1`: the “% Inhibition” value is given as 12% and the Z score was determined as -2.12.

With `CC1CCC(C(C)C)C(OC(=O)Cn2nnc(C(N)=O)n2)C1` (stereo unspecified), the “% Inhibition” value is on record as 19% and the Z score is reported as -2.22.

Take `CCNCc1cccc(Cl)c1Cl`: the “% Inhibition” value was 4% and the Z score is recorded as -0.5.

For `Cc1ccc(C)c(C(=O)N[C@@H](C)c2nc(-c3cccnc3)cs2)c1`, the “% Inhibition” value is reported as 0% and the Z score amounted to -0.01.

As to `CS(=O)(=O)CCc1ccc(N[C@H]2CCc3ccc(F)cc32)cc1`, the “% Inhibition” value is reported as -8% and the Z score turned out to be 1.03.

Regarding `O=C(Cn1cc(F)ccc1=O)N1CCc2ccccc21`, the “% Inhibition” value is -8% and the Z score was 1.07.

Regarding `O=C(OCC(F)(F)F)N1CCOCC1`, the “% Inhibition” value is on record as 1% and the Z score is given as -0.08.

Consider `C#CCCCCC(=O)Nc1ccc(C#N)cn1`, for which the “% Inhibition” value was found to be 4% and the Z score is recorded as -0.84.

For the compound `CCc1noc(C2(n3cccn3)CC2)n1`, the “% Inhibition” value is -8% and the Z score is 0.8.

`C[C@H]1CCC[C@@H](NCCc2ccccc2)CCC/C=C/c2cc(O)cc(O)c2C(=O)O1`: the “% Inhibition” value came out at 73% and the Z score is recorded as -6.47.

In the case of `CN(C[C@@H]1CCCN2CCCC[C@H]12)C(=O)Cc1c[nH]c2ccccc12`, the “% Inhibition” value came out at -1% and the Z score is reported as 0.06.

Turning to `Cc1noc(C)c1S(=O)(=O)Nc1ccc2c(c1)OC1(CCCC1)O2`, the “% Inhibition” value came to 5% and the Z score is listed as -0.73.

For the compound `c1cc(CN2CCC[C@H](CN3CCCC3)C2)co1`, the “% Inhibition” value is listed as -3% and the Z score is recorded as 0.59.

With `Cn1c(-c2ccc(Cl)c(Cl)c2)c[n+](CC(=O)c2ccc(F)cc2)c1N`, the “% Inhibition” value came out at 37% and the Z score stood at -4.75.

In the case of `NC(=O)CC(=O)Nc1ncc(-c2ccccc2F)s1`, the “% Inhibition” value was 4% and the Z score was determined as -0.56.

With `C[C@@H](c1nc(C(C)(C)C)no1)N1CCN(C(c2ccccc2)c2ccccc2)CC1`, the “% Inhibition” value is listed as -18% and the Z score is reported as 1.54.

Consider `CC1=C(C(=O)N2C[C@H]3CC=CC[C@H]3C2)C(C)NC(=O)N1` (stereo partly specified), for which the “% Inhibition” value is reported as -13% and the Z score was found to be 2.39.

On to `CC(C)CCn1ccc(NC2CCN(C)CC2)n1`, for which the “% Inhibition” value came out at -15% and the Z score is recorded as 1.91.

On to `CCS(=O)(=O)CCNC(=O)c1ccnc(C(C)C)n1`, for which the “% Inhibition” value is reported as -4% and the Z score is 0.73.

Consider `CC(=O)c1cccc(NC(=O)[C@@]23CCC(=O)N2c2ccccc2C(=O)N3C)c1`, for which the “% Inhibition” value is 84% and the Z score is recorded as -11.29.

For the compound `CC1([C@@](O)(C#CC[N+]2(C)CCCCC2)c2ccccc2)CCCC1`, the “% Inhibition” value is reported as 60% and the Z score is recorded as -9.64.

In the case of `O=C(C1CCC1c1ccc(F)cc1)N1CCCC(c2nc3ccc(F)cc3o2)C1` (stereo unspecified), the “% Inhibition” value is reported as -10% and the Z score stood at 1.06.

With `C[C@H]1[C@@H]2[C@@H](O)C([C@H](C)C(=O)NC3CCCCC3)CC[C@@]2(C)CC[C@@H]1NC(=O)CC(C)(C)C` (stereo partly specified), the “% Inhibition” value is on record as 69% and the Z score is recorded as -5.14.

`O=C(NCc1c(F)cccc1Cl)c1cnc(-c2cccnc2)nc1`: the “% Inhibition” value is -19% and the Z score was determined as 1.75.

For the compound `NS(=O)(=O)c1cnc(N[C@H]2CCc3ccc(F)cc32)s1`, the “% Inhibition” value was determined as -3% and the Z score was 0.33.

On to `CC1CCN(C(=O)[C@H]2CCc3ncc(-c4ccc(F)cc4)n3C2)CC1`, for which the “% Inhibition” value is -7% and the Z score amounted to 1.27.

`CCN(c1noc(C2CCN(C(=O)C(C)C)CC2)n1)C(C)C`: the “% Inhibition” value is reported as -18% and the Z score is on record as 2.32.

Consider `COCCN1C[C@]2(CCCN(c3ccnc4ccc(C)cc34)C2)CCC1=O`, for which the “% Inhibition” value is listed as -3% and the Z score stood at 0.55.

Turning to `Cc1ccc(S(=O)(=O)n2cc(C)[nH]c2=O)cc1`, the “% Inhibition” value was -23% and the Z score turned out to be 2.15.

For `Cc1ccccc1Cn1cnc2c1c(=O)n(C1CCCC1)c(=O)n2-c1ccccc1`, the “% Inhibition” value is listed as -7% and the Z score is reported as 0.85.

Consider `Cc1ccc(-c2cccc(C(=O)NCC3CCOCC3)c2)c(C)n1`, for which the “% Inhibition” value is -2% and the Z score was 0.22.

With `CC[C@@H](c1nc(-c2ccc(-n3nc(C)cc3N)cc2)no1)n1cccn1`, the “% Inhibition” value is reported as -2% and the Z score is recorded as 0.32.

For `Cc1ccc(C(=O)Nc2cc3c4c(c2)C2CCCC2CN4CC2CCCC32)cc1` (stereo unspecified), the “% Inhibition” value is recorded as 57% and the Z score is reported as -4.94.

Take `CCOC1(c2nc(Cc3conc3C)no2)CCCC1`: the “% Inhibition” value is given as 6% and the Z score was found to be -0.78.

As for `Cn1nc(-c2nc(-c3ccc(F)cc3)no2)c2c1CCN(C(=O)c1cccc(Cl)c1)C2`, the “% Inhibition” value is 66% and the Z score was -7.55.

For `CNC(=O)CCCN(C)c1ccnc2cc(Br)cnc12`, the “% Inhibition” value is reported as -9% and the Z score turned out to be 1.06.

With `CC1=C(c2ccc(Cl)cc2)S(=O)(=O)N=C1N1CCC(C(=O)NCCN(C)C)CC1`, the “% Inhibition” value was -18% and the Z score is 1.96.

Take `C[C@@H](C(=O)Nc1ncc[nH]1)c1ccc2c(c1)[nH]c1ccc(Cl)cc12`: the “% Inhibition” value is 69% and the Z score is -1.75.

As to `Cc1ccc2nc(CN3CCS(=O)(=O)C(C)C3C)cn2c1` (stereo unspecified), the “% Inhibition” value was -13% and the Z score stood at 1.17.

With `O=S(=O)(CCCOc1ccccc1)NC[C@H]1CCCN1c1ccccc1`, the “% Inhibition” value was -13% and the Z score turned out to be 2.45.

For the compound `C[N+]1(C/C=C/C(O)(c2ccccc2)c2ccccc2)CCCCC1`, the “% Inhibition” value amounted to 12% and the Z score is reported as -1.05.

For `C[C@@H](C(=O)NC(C)(C)c1noc(C(N)=O)n1)c1ccccc1`, the “% Inhibition” value is on record as 2% and the Z score is listed as -0.23.

As for `CC[C@@]1(C)CCCN(C(=O)Cc2c(C)noc2Cl)C1`, the “% Inhibition” value turned out to be 85% and the Z score was -13.67.

`CCc1cccc(NC(=O)Cc2nc(-c3cccnc3)n[nH]2)c1`: the “% Inhibition” value worked out at -13% and the Z score is 2.1.

On to `Cn1nc(C2CCCC2)cc1NC(=O)c1ccc(OCC(=O)O)cc1`, for which the “% Inhibition” value is on record as 1% and the Z score was determined as -0.23.

As to `CC1=C[C@@H](c2ccc(Cl)cc2)n2nc(NC(=O)c3ccccc3)nc2N1`, the “% Inhibition” value was -6% and the Z score is 1.14.

For `CCN(C(=O)c1cc(N)ccc1Cl)C(C)C`, the “% Inhibition” value was determined as 6% and the Z score is recorded as -0.81.

Turning to `Cc1cc(C)c(CNC(=O)c2cnn(C)c2C)c(=O)[nH]1`, the “% Inhibition” value is given as -9% and the Z score is 1.13.

Turning to `CC(C)[C@@H]1CC[C@H](C)C[C@H]1OC(=O)Cn1cc(-c2ccc(Cl)cc2)[n+]2c1CCC2`, the “% Inhibition” value was determined as 79% and the Z score is given as -6.99.
